Sampled rows, rich in hits. Any-hit rate of the full collection: about 9.2%.
ALDH1A1 block: inhibitors of human aldehyde dehydrogenase 1A1; Purified ALDH1A1, NADH fluorescence, propionaldehyde substrate; Potency, µM (series often up to 75.3 µM), actives largely listed as inhibitors; 220,000 tested, 7.3% active
Target sequence (P00352 whole entry, looked up): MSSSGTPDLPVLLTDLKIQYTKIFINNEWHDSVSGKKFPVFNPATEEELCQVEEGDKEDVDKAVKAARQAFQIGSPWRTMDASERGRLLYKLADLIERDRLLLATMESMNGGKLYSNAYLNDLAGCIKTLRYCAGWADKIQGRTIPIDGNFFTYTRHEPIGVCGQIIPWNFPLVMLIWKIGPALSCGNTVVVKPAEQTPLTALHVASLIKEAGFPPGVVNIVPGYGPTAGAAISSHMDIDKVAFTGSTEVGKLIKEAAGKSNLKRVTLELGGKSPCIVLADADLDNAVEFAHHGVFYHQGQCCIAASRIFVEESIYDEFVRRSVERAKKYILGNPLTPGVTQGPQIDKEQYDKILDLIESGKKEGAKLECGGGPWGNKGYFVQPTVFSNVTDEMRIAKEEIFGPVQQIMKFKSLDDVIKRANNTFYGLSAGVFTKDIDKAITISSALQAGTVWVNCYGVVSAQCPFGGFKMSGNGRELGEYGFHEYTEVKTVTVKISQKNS
HTT cytoprotect: cytoprotection in Huntington HTT-Q103 PC12 cell model. PC12 HTT-Q103 induced, cytoprotection, ATP luminescence, 40 h. Potency, µM (titrated, usually from 56.4 µM), most hits filed as activators. 230,000 tested, 0.14% active; active means well fitted curve in the direction sought with a large enough effect; inconclusive means small, poorly fitted or top-dose-only effect, or another doubt; inactive means no such curve, though single readings can be large; an effect the other way counts as inactive or inconclusive; further: nearly all actives have a fitted effect of over 45% in size
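PC12 cells with ecdysone-inducible HTT exon 1 Q103-GFP, induced with 100 nM tebufenozide and co-treated with library compounds in a dose series (1536-well, 1500 cells/well). Cytoprotection read as ATP content by ATPlite luminescence.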
Lamin A splicing: LMNA splicing modulation. HeLa LMNA splicing GFP/RFP minigene ratio, 48 h. Potency, µM (top dose mostly 46.1 µM), actives largely listed as inhibitors. 200,000 tested, 0.01% active. AID 1487; active means well fitted inhibition curve with a large enough effect in the signal ratio, with a control signal flat, not every such curve was filed as active; inconclusive means small, poorly fitted or top-dose-only effect, or effect the other way, or a change in a side signal; the % refers to the signal ratio
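S3 HeLa stable clones carrying a lamin A-EGFP splicing minigene plus DsRed2 were seeded at 600 cells/well in Opti-MEM with 2% FBS, pin-dosed and incubated 48 h at 37°C. Acumen cytometry (488 nm) gave the GFP/RFP total-intensity ratio.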
KDM4E inh: JMJD2E (human) inhibition; JMJD2E catalytic domain, FDH-coupled NADH fluorescence (FDH is formaldehyde dehydrogenase); Potency, µM (doses to about 57.1 µM), most hits filed as inhibitors; 230,000 tested, 1.6% active; further: nearly all actives have a fitted effect of over 50% in size
HTT aggregate: mutant huntingtin aggregation inhibition. PC12 HttQ103-GFP aggregates, Acumen cytometry, 40 h. Potency, µM (doses to about 46.1 µM), actives largely listed as inhibitors. 220,000 tested, 1.1% active. AID 1688; active means well fitted curve in the direction sought with a large enough effect; inconclusive means small, poorly fitted or top-dose-only effect, or another doubt; inactive means no such curve, though single readings can be large; an effect the other way counts as inactive or inconclusive; further: nearly all actives have a fitted effect of over 60% in size
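Steps: seed 1500 PC12 HTTQ103-GFP cells/well; add tebufenozide, 100 nM final; add compound titration; add ATPLite reagent; quantify GFP aggregates by laser scanning cytometry.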
HPGD block: blocks human HPGD enzyme activity. P15428. purified HPGD, NADH fluorescence kinetic, PGE2 substrate. Potency, µM, hits mostly inhibitors. 150,000 tested, 4.3% active. AID 894
Target sequence (P15428 whole entry, looked up): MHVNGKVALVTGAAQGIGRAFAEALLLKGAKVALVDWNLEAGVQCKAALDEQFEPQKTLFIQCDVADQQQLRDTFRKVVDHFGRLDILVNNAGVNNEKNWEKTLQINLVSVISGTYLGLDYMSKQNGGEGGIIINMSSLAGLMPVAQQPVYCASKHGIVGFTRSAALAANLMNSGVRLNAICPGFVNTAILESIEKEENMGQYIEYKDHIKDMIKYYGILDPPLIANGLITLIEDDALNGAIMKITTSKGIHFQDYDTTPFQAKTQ
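20 nM HPGD preincubated 15 min at room temperature with compound in 50 mM Tris-HCl pH 8, 0.01% Tween 20. Started with 1 mM NAD+ and 30 uM prostaglandin E2; NADH fluorescence (360/450 nm) read 5 times over 30-s intervals, last minus first.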
A number is an active result; – = inactive; ? = inconclusive; · = no result given; [ ] = remark or other dose. Unless noted, the call rests on the fitted dose curve; in most records, active means well fitted inhibition curve with a large enough effect (not every such curve was filed as active); inconclusive means small, poorly fitted or top-dose-only effect, or another doubt; inactive means no such curve, though single readings can be large or run the other way.

SMILES | ALDH1A1 block | HTT cytoprotect | Lamin A splicing | KDM4E inh | HTT aggregate | HPGD block
CCc1ccc(NC2CC(=O)N(c3ccc(OC)cc3OC)C2=O)cc1 (stereo not drawn) | – | – | – | – | – | –
CC1(C)CC2(CC(C)(C)N1)OC(=O)N1CCc3ccccc3C12C (stereo not drawn) | – | –[10 µM] | – | – | – | –
COc1ccccc1OCc1ccc(C(=O)N2CCN3CCCC3C2)cc1 (stereo not drawn) | ? | – | – | – | –[9.22 µM] | 20µM
Cc1ccc(-n2c(C)cc(C(=S)N3CCOCC3)c2C)cc1C | 28µM | – | – | – | – | 5µM
CCOC(=O)C1(CC2CCCCO2)CCN(Cc2cc3ccccc3[nH]2)CC1 (stereo not drawn) | 1.3µM | –[10 µM] | · | – | –[9.22 µM] | ·
Cc1ccc(N2CC(C(=O)OCc3ccc([N+](=O)[O-])cc3)CC2=O)cc1 (stereo not drawn) | 11.2µM | – | – | – | –[9.22 µM] | 25.1µM
C=CCSc1n[nH]c(-c2ccc(OCCC)cc2)n1 | – | –[0.074 µM] | – | – | – | ?
CC(=O)NC(=S)Nc1ccc([N+](=O)[O-])cc1C | – | 11µM | – | – | ? | ·
COc1ccc(-c2coc3ccc(O[C@@H]4O[C@@H](COC(C)=O)[C@@H](OC(C)=O)[C@@H](OC(C)=O)[C@H]4OC(C)=O)cc3c2=O)cc1 | · | – | · | · | · | ·
CCC1CN(C(=O)Nc2cc(C)ccc2OC)c2cc(Cl)ccc2O1 (stereo not drawn) | · | · | – | · | · | ·
COc1cccc(C(=O)CSc2nnnn2C2CCCCC2)c1 | 2.8µM | – | – | – | – | –
C(=Nc1ccc(N2CCOCC2)cc1)c1c[nH]c2ccccc12 | · | –[10 µM] | · | ? | –[9.22 µM] | ·
O=C1N/C(=N\N=C\c2cccs2)SC1Cc1cccc(Cl)c1Cl (stereo not drawn) | – | ? | ? | – | 11µM | –
COc1ccc(CCC(=O)NC2CC(=O)N(c3ccc(OC)cc3)C2)cc1 (stereo not drawn) | · | · | – | · | · | ·
CCCCNC(=O)C(c1ccc(OCC(=O)OC)c(C(=O)OC)c1)N(CCc1ccccn1)C(=O)CCCCCN1C(=O)NC(c2ccc(-c3ccccc3)cc2)C(C(=O)OCc2ccccc2)=C1C (stereo not drawn) | – | – | · | – | · | –
O=C(O)COc1ccc(C(=O)c2ccccc2)cc1 | – | – | · | – | – | ·
C=C1N[C@]2(C(=O)COC(C)=O)[C@@H](C[C@H]3[C@@H]4CCC5=CC(=O)C=C[C@]5(C)[C@H]4[C@@H](O)C[C@@]32C)O1 | · | – | · | · | – | ·
CCC(C)NC(=O)C1CCN(S(=O)(=O)c2cc([N+](=O)[O-])ccc2Cl)CC1 (stereo not drawn) | · | –[10 µM] | · | – | –[9.22 µM] | ·
CC(=O)Nc1ccc(S(=O)(=O)N(C)c2ccc(OCC(=O)OCC(=O)NCc3ccco3)cc2)cc1 | · | –[10 µM] | · | – | –[9.22 µM] | ·
C[C@@H](C(=O)O)c1ccc(N2Cc3ccccc3C2=O)cc1 | – | – | ? | – | · | –
CCOc1ccc(Nc2nc(Cc3nnc(SCC(=O)NCc4ccco4)n3CC)cs2)cc1 | – | – | – | – | – | –
CCOC(=O)C1CCCN(Cc2ccccc2F)C1 (stereo not drawn) | 11µM | –[0.074 µM] | – | – | – | –
COc1cccc(/C=N/n2nnc3c(cnn3-c3ccccc3)c2=O)c1 | 0.891µM | – | – | – | – | ?
CCCc1[nH]nc2c1C(c1ccccc1OCC)C(C#N)=C(N)O2 (stereo not drawn) | – | –[10 µM] | – | – | – | –
O=C(O)CC1(CC(=O)Nc2ccc(Oc3cccc(C(F)(F)F)c3)nc2)CCCC1 | 7.94µM | –[10 µM] | · | – | –[9.22 µM] | ·
SMILES | ALDH1A1 block | HTT cytoprotect | Lamin A splicing | KDM4E inh | HTT aggregate | HPGD block
CC(C(=O)O)N1C(=O)/C(=C/C=C/c2ccco2)SC1=S (stereo not drawn) | – | – | – | 0.891µM | – | 15.8µM
Cc1ccccc1-c1cncnc1Nc1ccc(F)cc1 | ? | – | – | – | · | ?
O=C(O)[C@H](Cc1c[nH]c2ccccc12)N1C(=O)c2ccccc2C1=O | –[13.5 µM] | –[10 µM] | · | · | · | –
Cc1cccc(NCc2ccccc2O)c1 | – | – | – | – | – | 22.4µM
CC1CCN(C(=O)c2ccc(COc3ccccc3Cl)o2)CC1 | ? | – | – | – | ? | 16µM
COc1cccc(CC2(CO)CCCN(Cc3[nH]c4ccc(C)cc4c3C)C2)c1 (stereo not drawn) | 22µM | – | · | – | – | ·
C/C(Cl)=C/Cn1c(SCc2ccc(Cl)cc2)nc2c1c(=O)[nH]c(=O)n2C | ? | – | – | – | ? | –
CC(C)OCCCNc1ncnc2c1[nH]c1ccccc12 | ? | –[1.9 µM] | ? | ? | 7.08µM | –
COc1ccc(-n2c(CNC(=O)c3ccc(S(=O)(=O)N4CCCC4)cc3)n[nH]c2=S)cc1 | 10µM | – | – | – | – | –
Cc1ccc(C(=O)N[C@H](C(=O)Nc2cc(Cl)cc(Cl)c2)C(C)C)cc1 | – | –[10 µM] | – | – | – | –
CC[C@@H]1Cn2c(c3nc(-c4ccccc4)nc-3n(C)c2=O)N1 | ? | – | · | ? | · | ?
CC(C)Cc1cc(C(=O)Nc2sc3c(c2C#N)CCC3)no1 | 22.4µM | – | – | – | – | ?
COC(=O)C1CCCCN1C(=O)CCc1nnc(CCc2c[nH]c3ccccc23)o1 (stereo not drawn) | 22µM | –[10 µM] | ? | – | –[9.22 µM] | ·
COc1cc(-c2nnc3sc(Cc4ccccc4)nn23)cc(OC)c1OC | 22µM | – | – | – | – | ?
O=C(Nc1nccs1)c1nc(-c2ccccc2)n(-c2ccccc2)n1 | – | – | – | – | – | –
CCOC(=O)N1CCN(C(=O)c2ccc(CS(=O)(=O)c3c(Cl)cccc3Cl)o2)CC1 | – | · | – | – | 0.0009µM | –
Fc1ccccc1CSc1nnc(-c2ccccc2)o1 | – | – | – | – | – | 10µM
CCCn1c(CN(C)Cc2ccccc2)nc2c1c(=O)n(C)c(=O)n2C | – | –[10 µM] | ? | – | 22µM | –
O=C(Cn1c(S(=O)(=O)Cc2ccccc2)nc2ccccc21)N1CCCCC1 | 25µM | – | – | – | – | –
Cc1ccc2cc3cc(C(=O)NCCC(C)C)oc3nc2c1 | ? | – | – | ? | – | ?
O=C1c2ccccc2-c2cc([N+](=O)[O-])c([N+](=O)[O-])cc21 | ? | –[10 µM] | · | · | · | –
O=C(c1cc2c(s1)CCCC2)N1CCN(S(=O)(=O)c2ccccc2C(F)(F)F)CC1 | ? | –[10 µM] | ? | – | ? | –
CC1=Nn2c(nnc2-c2ccccc2Cl)SC1 | – | –[0.074 µM] | – | – | – | 25µM
COc1cccc2cc(-c3nnc(Nc4ccccc4C)s3)c(=O)oc12 | · | · | – | · | · | ·
NNC(=S)Nc1ccc(S(=O)(=O)N2CCOCC2)cc1 | · | –[10 µM] | · | – | –[9.22 µM] | ·
SMILES | ALDH1A1 block | HTT cytoprotect | Lamin A splicing | KDM4E inh | HTT aggregate | HPGD block
COC(=O)[C@@H]1C[C@@]2(O)[C@H](O)[C@H](O)[C@H](O)C[C@H]2N1C/C=C/c1ccccc1 | – | – | · | – | –[9.22 µM] | –
O=C(c1ccccc1)c1ccc2nc[nH]c2c1 | ? | –[10 µM] | – | ? | ? | 22µM
COc1cccc(-n2c(=O)c3c(C)c(C(=O)N(C)C)sc3n(CC(=O)Nc3ccc(C)cc3Cl)c2=O)c1 | · | · | – | · | · | ·
CCCC[C@@H]1C[C@H]1C(NC(=O)Cc1ccccc1)c1ccc(-c2ccccc2)cc1 (stereo partly drawn) | – | – | · | – | · | –
O=C(CC1SC(=O)N(c2ccccc2)C1=O)Nc1ccccc1 (stereo not drawn) | 8.9µM | – | – | – | – | ?
O=C(COC(=O)c1cc([N+](=O)[O-])ccc1NCCO)c1ccccc1 | 25.1µM | –[10 µM] | – | ? | – | –
